These results are taken from the supplement of paper PMC8975748.

SMILES strings stand for the structures. Counter-ions that a name gives are not always drawn.

This experiment deals with Saccharomyces cerevisiae BY4741 SeMeCo community. Description: z-score of subpopulation abundance vs DMSO median, subpopulation auxotrophic for M; higher = larger share of this subpopulation than in DMSO controls. To be noted: 10 µM; 24 h; SM minimal medium; subpopulation (auxotrophy): M. The protocol:
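Fluorescent four-plasmid SeMeCo (self-establishing metabolically cooperating S. cerevisiae BY4741 community; plasmids pH-mRuby2, pL-mWasabi, pU-eCFP, pM-TagRFP657) was grown 24 h in minimal SM medium with each Selleck FDA-approved drug at 10 µM in 384-well plates. Cells were fixed and imaged by high-content confocal microscopy. For each auxotrophic subpopulation (and the prototroph), a z-score gives the deviation from the DMSO vehicle-control population median.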
On to `CO[C@H]1C[C@@H]2CC[C@@H](C)[C@@](O)(O2)C(=O)C(=O)N2CCCC[C@H]2C(=O)O[C@H]([C@H](C)C[C@@H]2CC[C@H](n3cnnn3)[C@H](OC)C2)CC(=O)[C@H](C)/C=C(\C)[C@@H](O)[C@@H](OC)C(=O)[C@H](C)C[C@H](C)/C=C/C=C/C=C/1C` [Zotarolimus(ABT-578)], for which the “z-score of subpopulation abundance” value is -0.02.

`CC1(C)S[C@@H]2[C@H](NC(=O)C(C(=O)O)c3ccccc3)C(=O)N2[C@H]1C(=O)O` (stereo not given in full) [Carbenicillin disodium]: the “z-score of subpopulation abundance” value was 0.64. The value for `COc1ccccc1OCC(O)CN1CCN(CC(=O)Nc2c(C)cccc2C)CC1` (stereo not given) [Ranolazine 2HCl] was -0.08; that for `CC(=O)NO` [Acetohydroxamic acid] was -0.27; that for `CC(C)C(=O)Oc1ccc(CO)cc1[C@H](CCN(C(C)C)C(C)C)c1ccccc1` [Fesoterodine Fumarate] was 0. In the case of `COC(=O)C1=C(C)NC(C)=C(C(=O)OC(C)(C)CN(C)CCC(c2ccccc2)c2ccccc2)C1c1cccc([N+](=O)[O-])c1` (stereo not given) [Lercanidipine], the “z-score of subpopulation abundance” value turned out to be 0.27. For `CC(=O)[C@@]1(O)CC[C@H]2[C@@H]3C[C@H](C)C4=CC(=O)CC[C@]4(C)[C@H]3CC[C@@]21C` [Medroxyprogesterone] the value was 0.07.

Regarding `Nc1c(CC(=O)O)cccc1C(=O)c1ccc(Br)cc1` [Bromfenac Sodium], the “z-score of subpopulation abundance” value came to 0.38.

Consider `Cc1ccccc1OCC(O)CO` (stereo not given) [Mephenesin], for which the “z-score of subpopulation abundance” value was 0.

As to `CCn1cc(C(=O)O)c(=O)c2cnc(N3CCNCC3)nc21` [Pipemidic acid], the “z-score of subpopulation abundance” value was 0.72. For `Oc1ccc(C2CNCCc3c2cc(O)c(O)c3Cl)cc1` (stereo not given) [Fenoldopam mesylate] the value was 1.31; for `O=C1CC2(CCCC2)CC(=O)N1CCCCN1CCN(c2ncccn2)CC1` [Buspirone HCl], -1.82; for `CO/N=C(\C(=O)N[C@@H]1C(=O)N2C(C(=O)[O-])=C(C[n+]3cccc4c3CCC4)CS[C@H]12)c1csc(N)n1` [Cefpirome sulfate], 0.51. For `Cn1c(=O)c2c(ncn2CC2OCCO2)n(C)c1=O` [Doxofylline] the value was -0.41. In the case of `COc1ccnc(C[S+]([O-])c2nc3cc(-n4cccc4)ccc3[nH]2)c1C` (stereo not given) [Ilaprazole], the “z-score of subpopulation abundance” value is -0.98. On to `Nc1cc(C(Cl)=C(Cl)Cl)c(S(N)(=O)=O)cc1S(N)(=O)=O` [Clorsulon], for which the “z-score of subpopulation abundance” value is -0.33.

In the case of `CCOC(=O)OC(C)OC1=C(C(=O)Nc2ccccn2)N(C)S(=O)(=O)c2ccccc21` (stereo not given) [Ampiroxicam], the “z-score of subpopulation abundance” value came to 0. The value for `CCCSc1ccc2[nH]c(NC(=O)OC)nc2c1` [Albendazole] was 0.54; that for `CCC1=C(C)CN(C(=O)NCCc2ccc(S(=O)(=O)NC(=O)N[C@H]3CC[C@H](C)CC3)cc2)C1=O` [Glimepiride] was -0.24; that for `O=C1CN(/N=C/c2ccc(-c3ccc([N+](=O)[O-])cc3)o2)C(=O)N1` [Dantrolene sodium] was 0.97. For `Cc1[nH]c(=O)c(C#N)cc1-c1ccncc1` [Milrinone] the value was -0.56; for `C[C@]12CCC3=C4CCC(=O)C=C4CC[C@H]3[C@@H]1CC[C@@]2(O)CC#N` [Dienogest], -0.36; for `NC(=NCCCCCCN=C(N)N=C(N)Nc1ccc(Cl)cc1)N=C(N)Nc1ccc(Cl)cc1` [Chlorhexidine?2HCl], -3.42. For `CC(C)c1c(C(=O)Nc2ccccc2)c(-c2ccccc2)c(-c2ccc(F)cc2)n1CC[C@@H](O)C[C@@H](O)CC(=O)O` [Atorvastatin Calcium] the value was 0.46. Take `CO[C@H]1C[C@@H]2CC[C@@H](C)[C@@](O)(O2)C(=O)C(=O)N2CCCC[C@H]2C(=O)O[C@H]([C@H](C)C[C@@H]2CC[C@@H](OP(C)(C)=O)[C@H](OC)C2)CC(=O)[C@H](C)/C=C(\C)[C@@H](O)[C@@H](OC)C(=O)[C@H](C)C[C@H](C)/C=C/C=C/C=C/1C` [Ridaforolimus (Deforolimus, MK-8669)]: the “z-score of subpopulation abundance” value was -1.24.

As to `Fc1ccc([C@@H]2CCNC[C@H]2COc2ccc3c(c2)OCO3)cc1` [Paroxetine HCl], the “z-score of subpopulation abundance” value is -0.31. For `O=C(c1ccccc1)c1ccc2n1CCC2C(=O)O` (stereo not given) [Ketorolac tromethamine salt] the value was 0.27; for `Cc1onc(-c2ccccc2Cl)c1C(=O)N[C@@H]1C(=O)N2[C@@H]1SC(C)(C)[C@@H]2C(=O)O` [Cloxacillin Sodium], 0.44. In the case of `C#CCN[C@@H]1CCc2ccccc21` [Rasagiline Mesylate], the “z-score of subpopulation abundance” value stood at 0.65. The value for `Nc1c(Br)cc(Br)cc1CN[C@H]1CC[C@H](O)CC1` [Ambroxol HCl] was -0.93; that for `N[C@@H]1CCCCN(c2c(F)cc3c(=O)c(C(=O)O)cn(C4CC4)c3c2Cl)C1` [Besifloxacin HCl] was -0.11. The value for `CC(C)[C@H](N)C(=O)OCC(CO)OCn1cnc2c(=O)[nH]c(N)nc21` (stereo not given in full) [Valganciclovir HCl] was -0.49; that for `CC1=C(CC(=O)O)c2cc(F)ccc2/C1=C\c1ccc([S+](C)[O-])cc1` (stereo not given) [Sulindac] was 0.53; that for `COc1ccc2c3c1O[C@H]1C[C@@H](O)C=C[C@@]31CCN(C)C2` [Galanthamine HBr] was 1.78. For `CCOc1cc(NC(C)=O)ccc1C(=O)OC` [Ethopabate] the value was 0.39; for `CC1(C)S[C@@H]2[C@H](NC(=O)[C@H](N)c3ccc(O)cc3)C(=O)N2[C@H]1C(=O)O` [Amoxicillin Sodium], 0.97; for `CCCN[C@H]1CCc2nc(N)sc2C1` [Pramipexole 2HCl Monohydrate], 0.15. For the molecule `COc1cc2c(cc1OC)[C@@H]1Cc3ccc(OC)c(OC)c3CN1CC2` [Rotundine], the “z-score of subpopulation abundance” value turned out to be 0.07.

Turning to `Cc1ccc2c(Cl)cc(Cl)c(O)c2n1` [Chlorquinaldol], the “z-score of subpopulation abundance” value was found to be 7.61. As to `O=c1[nH]cc(F)c(=O)[nH]1` [Fluorouracil (5-Fluoracil, 5-FU)], the “z-score of subpopulation abundance” value is -2.62.
